Shown are actives, neighbours in structure and some others; about 19% of the full set was active somewhere.
CHX counter – counter-screen hit for Shiga toxin inhibitors, cycloheximide | max response, % | cell reporter, cycloheximide protein synthesis inhibition counterscreen | AID 2314 | actives 12% (n = 300,000); in the data active = max response mostly above about 13%, no sharp cut-off; inactive = mostly below about 14%; also: read at 38.3 µM for the half of the compounds with a filed dose
Shiga inhibitor – inhibitors of Shiga toxin in Vero cells; Vero cells, Shiga toxin protein synthesis inhibition reporter; inhibition, % at 38.7 µM; actives 9.2% (n = 290,000); AID 2315; in the data active = inhibition mostly above about 28%, no sharp cut-off; inactive = mostly below about 43%
AMA1 RON2 block – AMA1-RON2 (P. falciparum) interaction inhibition; AlphaScreen AMA1-biotinylated RON2 peptide binding; Potency, µM (titrated, usually from 58.2 µM), most hits filed as inhibitors; actives 0.2% (n = 360,000); also: nearly all actives have a fitted effect of over 45% in size
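AMA1 (3D7) with his tag at 25 nM final met compounds first, then biotinylated RON2 peptide at 25 nM; detection used donor plus acceptor beads, 10 µg/mL apiece, read by AlphaScreen after 30 min at room temperature.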
SARS PLpro yeast – blocks SARS-CoV papain-like protease in a yeast assay. AID 485353. actives 0.19% (n = 330,000). S. cerevisiae expressing SARS-CoV PLpro, growth rescue. Potency, µM (top dose mostly 32.9 µM), actives largely listed as activators; calls by dose curve; also: nearly all actives have a fitted effect of over 55% in size
Pf growth 96h – inhibits malaria parasite growth, 96 h; P. falciparum luciferase reporter growth, 96 h; Potency, µM (series often up to 28.7 µM), actives largely listed as inhibitors; actives 6.9% (n = 320,000)
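96 h incubation, 37 C, 5% CO2, of luciferase-reporter P. falciparum-infected RBCs (2% hematocrit, 0.05% parasitemia final) with test compounds; endpoint luminescence.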
Pf growth 48h – inhibits P. falciparum growth in the first generation, 48 h; Potency, µM (titrated, usually from 28.7 µM), actives largely listed as inhibitors; AID 504832; P. falciparum luciferase growth in erythrocytes, 48 h; actives 5.9% (n = 310,000)
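Compounds are pin-transferred into medium, infected erythrocytes (2% hematocrit, 0.1% parasitemia final) are added, and plates sit one parasite generation at 37 C in 5% CO2. Detection reagent is then added and luminescence measured.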
Large screens that a line does not name were inactive. Unless noted, calls follow the shape of the dose curve; as a rule, active = well fitted curve in the direction sought with a large enough effect; inconclusive = small, poorly fitted or top-dose-only effect, or another doubt; inactive = no such curve, though single readings can be large; an effect the other way counts as inactive or inconclusive.

O=C(N/N=C/c1cn(-c2cccs2)nc1-c1ccccc1)c1ccc(O)cc1	CHX counter 45, Shiga inhibitor active
O=C(NNCS(=O)(=O)O)c1ccncc1	none (no result: CHX counter, Shiga inhibitor, AMA1 RON2 block, SARS PLpro yeast)
O=S(=O)(NCc1ccc2c(c1)OCO2)c1cccc2cccnc12	none (no result: Pf growth 96h)
Cc1ccc(-n2c(C)cc(C)c(C#N)c2=O)cc1C	none
Cc1cccc(NC(=O)c2nc(-c3ccccc3)n(-c3ccccc3)n2)c1C	none (no result: Pf growth 96h)
Cc1c(NC(=O)c2ccccc2)cccc1[N+](=O)[O-]	CHX counter 17.5, Shiga inhibitor active
Cc1ccc2nc(Cl)c3nnnn3c2c1	none
COc1ccc(S(=O)(=O)N2CCC(C(=O)NCCCc3ccccc3)CC2)cc1	none
CCOC(=O)c1ccccc1NC(=O)Cn1c(=O)n(Cc2ccccc2)c(=O)c2c(C)c(C)sc21	Pf growth 96h inconclusive
CC(Sc1nc2ccccc2s1)C(=O)NCc1ccc2c(c1)OCO2 (stereo not drawn)	CHX counter 20, Shiga inhibitor active
Cc1cnn(-c2cc(Oc3ccccc3)ncn2)c1	CHX counter 52, Shiga inhibitor 112
Oc1ccc2c(ccc3[nH]cnc32)c1	CHX counter 28, Shiga inhibitor 51, Pf growth 48h inconclusive
C[C@@H](CN1C2=NC[C@H](Cc3ccccc3)N2C[C@H]1Cc1ccc(O)cc1)NC(=O)CCC1CCCCC1	Pf growth 96h 14.7µM, Pf growth 48h inconclusive
Cc1c(Cl)cccc1-c1ccc(CNCc2ccccn2)o1	none (no result: Shiga inhibitor)
COCCNC(=O)CN1C(=O)/C(=C/c2ccccc2)Oc2ccc(C(C)(C)C)cc21	Pf growth 48h inconclusive
CCOc1ccc2nc(NC(=O)CN3CCOCC3)sc2c1	CHX counter 36.7, Shiga inhibitor 87.3, Pf growth 48h 4.15µM
Cc1cccnc1NC(=S)NC(=O)c1cccs1	CHX counter 58.9, Shiga inhibitor 190.6
CCOC(=O)C1CCCN(C(=O)c2cc3ncc(Br)cn3n2)C1 (stereo not drawn)	Pf growth 96h inconclusive
CCCCN(CC)CCCNC(=S)Nc1ccc2nc(N3CCN(C)CC3)cc(C)c2c1	Pf growth 48h inconclusive
CC(C)Sc1ncnc2c1oc1ccccc12	CHX counter 31.8, Shiga inhibitor 85.3
CCCCN(C=O)c1c(CC)nc2ccc(C(=O)NCCCN3CCCC3=O)cn12	none (no result: CHX counter, Shiga inhibitor, SARS PLpro yeast, Pf growth 96h, Pf growth 48h)
CCSc1ccc(-c2cccc([N+](=O)[O-])c2)nn1	CHX counter 52.7, Shiga inhibitor active
CCCNC(=O)NC(=O)CSc1nc2ccccc2c(=O)n1Cc1ccncc1	Pf growth 96h 13µM, Pf growth 48h inconclusive
COc1ccc(C)cc1NC(=O)C(c1ccccc1)N1CCN(CC(=O)N2CCOCC2)CC1 (stereo not drawn)	Pf growth 96h inconclusive, Pf growth 48h 9.3µM (no result: CHX counter, Shiga inhibitor)
O=C(/C=C/c1ccc2ccccc2n1)c1cc(Cl)ccc1O	CHX counter 39.1, Shiga inhibitor 65.7, Pf growth 96h inconclusive, Pf growth 48h 2.33µM
Cc1cc(NC(=O)CCC(=O)N(CC(=O)NC2CCCC2)c2ccccc2)no1	Pf growth 96h 14.7µM, Pf growth 48h inconclusive
O=C(c1cc(COc2c(F)cccc2F)on1)N1CCC(c2ccccc2F)C1 (stereo not drawn)	CHX counter 36, Shiga inhibitor 90, Pf growth 96h 9.3µM
O=C(CN1CCOCC1)NNc1c2ccccc2nc2ccccc12	Pf growth 96h inconclusive, Pf growth 48h inconclusive
O=C(Nc1cccc(Cl)c1)NC1CC2CCC1C2 (stereo not drawn)	CHX counter 23 (no result: Shiga inhibitor)
O=[N+]([O-])c1ccc(N2CCOCC2)cc1NC(c1ccccc1)c1ccccc1	AMA1 RON2 block inconclusive, Pf growth 96h 2.08µM, Pf growth 48h inconclusive
COc1c(C)cccc1C(=O)Nc1ccc(N2CCN(S(C)(=O)=O)CC2)cc1	CHX counter 35.3, Shiga inhibitor 95.8
NC(COCc1ccccc1)c1csc(Nc2ccccn2)n1 (stereo not drawn)	none (no result: CHX counter, Shiga inhibitor, SARS PLpro yeast, Pf growth 96h, Pf growth 48h)
Cc1ccc2c(CC(=O)NC3=NCCS3)coc2c1	CHX counter 28.7, Shiga inhibitor 57.6
C=CCN(c1ccccc1)S(=O)(=O)c1ccc2[nH]cc(C(=O)NCCOC)c(=O)c2c1	Pf growth 96h 4.65µM, Pf growth 48h inconclusive
C=CCn1cc(F)c(=O)n(CC=C)c1=O	Pf growth 96h inconclusive
COc1ccc(C2N(c3ccccc3)C(=O)C2(F)F)cc1OC (stereo not drawn)	none (no result: Pf growth 48h)
CC[C@]12c3[nH]c4ccccc4c3CCN1C(=O)C(CC(=O)NCCC1=CCCCC1)C[C@@H]2C(=O)N1CCN(C(=O)c2ccco2)CC1 (stereo partly drawn)	none (no result: CHX counter, Shiga inhibitor, Pf growth 96h, Pf growth 48h)
CCOC(=O)N1CCN(CC(=O)Nc2nc3ccccc3s2)CC1	Pf growth 96h inconclusive (no result: Shiga inhibitor)
